Bioassay records (PubChem)
An excerpt weighted towards active compounds, which were near 4.1% of everything screened.
hcDAF12 agonist: activators of H. contortus DAF-12 nuclear receptor. HEK293 hcDAF-12 lit1-tk-luc reporter, luminescence; 0% DMSO, 100% Δ7-dafachronic acid. 370,000 compounds, 1.4% hits. AID 652067. activation, % at 6.8 µM;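 active means activation above the mean of all tested compounds plus 3 SD, cut at about 5.5% in these data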
DAX1 inh-1: NR0B1 (DAX1) inhibition. P51843. HEK293 Gal4-DAX1 luciferase reporter, luminescence. inhibition, % at 6.75 µM. 340,000 compounds, 0.99% hits. AID 504766;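 active means inhibition above the mean over all tested compounds plus 3 SD, cut at about 4.2% in these data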;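 further: inhibition shows as a rise in luminescence from relieved DAX1 repression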
Target sequence (P51843 207-470 limits assumed): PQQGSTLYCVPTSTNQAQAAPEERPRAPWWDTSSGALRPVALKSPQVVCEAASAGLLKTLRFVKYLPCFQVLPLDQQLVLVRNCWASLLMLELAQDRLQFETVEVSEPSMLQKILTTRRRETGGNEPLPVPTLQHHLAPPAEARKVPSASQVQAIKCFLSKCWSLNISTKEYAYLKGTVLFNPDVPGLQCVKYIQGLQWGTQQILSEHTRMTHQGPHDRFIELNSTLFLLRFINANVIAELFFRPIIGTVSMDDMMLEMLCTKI
ssDAF12 agonist: activates DAF-12 receptor from parasite S. stercoralis; 370,000 compounds, 1% hits; HEK293 ssDAF-12/GRIP1 lit1-tk-luc reporter, luminescence; % of 3 µM dafachronic acid response; activation, % at 6.8 µM;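 active means activation above the mean over all tested compounds plus 3 SD, cut at about 0.9% in these data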
hgDAF-12 ag: agonists of H. glycines DAF-12 nuclear receptor; HEK293 GAL4-hgDAF12 UAS-luciferase reporter, agonist luminescence; normalized to butyrate control; 370,000 compounds, 1.8% hits; activation, % at 6.8 µM;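 active means activation above a cutoff set at the mean of all screened compounds plus 3 SD, cut at about 10% in these data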
DAX1 inh-2: blocks DAX1 repression of SF-1 activated StAR promoter. HEK293T StAR-luciferase reporter, SF-1/DAX-1 repression relief. inhibition, % at 6.8 µM. 370,000 compounds, 1.1% hits. AID 652010;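 active means inhibition above the mean over all tested compounds plus 3 SD, cut at about 3.6% in these data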;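 further: higher inhibition means more luminescence from relief of DAX-1 repression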
hgDAF12 conf: confirmation of H. glycines DAF-12 agonists. shares compounds with hgDAF-12 ag. HEK293 GAL4-hgDAF12 luciferase reporter, agonist mode; percent of butyrate response. activation, % at 6.8 µM. 3,300 compounds, 80% hits. AID 743050;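 active means mean activation over triplicate wells above the hit cutoff derived from the earlier primary screen, cut at about 11% in these data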
LXRb DAF12 ctr: LXR-beta agonism as DAF-12 counter-screen | shares compounds with hgDAF-12 ag | HEK293 Gal4-LXR luciferase reporter, 24 h | activation, % at 6.8 µM | 3,300 tested, under 10 active | AID 743051;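 active means mean activation of the triplicate above a set limit carried over from the primary screen, none filed active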
A number is an active result; – = inactive; · = no result given.

SMILES	hcDAF12 agonist	DAX1 inh-1	ssDAF12 agonist	hgDAF-12 ag	DAX1 inh-2	hgDAF12 conf	LXRb DAF12 ctr
CSc1nsc(SCC(=O)Nc2ccc(C(C)=O)cc2)n1	12.5	–	1.0	14.1	–	21.1	–
NC(=O)C1CCN(c2nc(-c3ccc(Oc4ccccc4)cc3)cs2)CC1	–	·	–	–	·	·	·
COc1ccccc1C(=O)Nc1nnc(-c2ccc3c(c2)CCCC3)o1	–	–	–	–	–	·	·
COc1cc(SC)ccc1C(=O)Nc1cccc(C)n1	–	–	–	15.9	4.0	12.4	–
Cc1ccc(-n2c(C)cc(/C=C3\SC(=O)NC3=O)c2C)cc1	–	–	–	–	–	·	·
COc1ccccc1NS(=O)(=O)c1cccc(NC(=O)c2cc3ccccc3oc2=O)c1	–	–	–	15.6	–	13.0	–
COc1cccc(N/C=C/C(=O)c2ccc(OC)c(OC)c2)c1	–	–	–	–	–	·	·
CC(C)(C)c1ccc(NC(=O)Nc2ccc(F)cc2)cc1	–	·	–	15.4	3.6	15.2	–
Cn1nnc(NCc2cc(Br)ccc2OCc2ccccc2F)n1	–	–	–	17.5	–	–	–
COc1ccc2nc(NC(=O)c3ccc(F)cc3)sc2c1	–	4.7	–	14	–	13	–
COc1cccc2nc3c(C(=O)NCCN(C)C)cccc3cc12	–	–	–	–	–	·	·
Cc1c(C(=O)N/N=C/c2ccncc2)nnn1-c1nonc1N	–	–	–	–	–	·	·
COc1ccc(S[C@]2(C(=O)N3CCN(c4ncccn4)CC3)CC(=O)N(C(=O)/C=C/c3ccccc3)[C@@H]2c2ccc(OC)cc2)cc1	–	·	–	–	–	·	·
Cc1cc(OCc2cc(C(=O)NC(C)c3cnn(C)c3)no2)cc(C)c1Cl (centres undefined)	–	–	–	16	–	13	–
Cc1ccc(OC(=O)c2ccc3nc(C)sc3c2)cc1	–	·	–	14.9	–	16.6	–
COc1ccc(COc2ccc3ccc(=O)oc3c2)cc1	–	–	–	20.3	–	14.4	–
Brc1ccc(-c2nnc(-c3ccco3)o2)cc1	–	–	–	–	–	·	·
CN1CCN(/N=C/c2ccc(-c3ccccc3)cc2)CC1	–	–	–	14	–	12	–
O=C(/C=C/c1ccc(Br)o1)Nc1nccs1	5.8	–	–	14	–	15	–
Cc1cc(C(=O)CSc2ncccn2)c(C)n1Cc1ccco1	–	–	0.9	17.1	–	17.6	–
CCC/C(=N/NC(=O)c1cccc(Cl)c1)c1ccccc1	–	–	–	16.6	–	–	–
O=C(CCCN1CCOCC1)c1ccc2c(c1)OCCO2	–	–	–	17.4	–	13.9	–
O=c1[nH]ncc(N/N=C\c2ccncc2)c1Cl	–	–	–	–	–	·	·
CC(C1=CCCCC1)c1cnn(C)c1 (centres undefined)	–	·	–	–	–	·	·
CCOC(=O)/C=C/c1cccc(OC)c1O	–	·	–	14.2	3.8	13.7	–
SMILES	hcDAF12 agonist	DAX1 inh-1	ssDAF12 agonist	hgDAF-12 ag	DAX1 inh-2	hgDAF12 conf	LXRb DAF12 ctr
O=C(Nc1cccnc1)c1ccc(Oc2ccccc2)cc1	–	–	–	14	–	15	–
CCOC(=O)c1sc(=NC(=O)c2cccc(Br)c2)n(C)c1C	–	–	–	–	–	·	·
O=C(Nc1cccc(NC(=O)c2cccnc2)c1)c1cccnc1	·	–	·	·	·	·	·
O=C(N/N=C/c1sc(=O)n(-c2ccccc2)c1Cl)c1ccccc1	–	–	–	23.7	–	15.8	–
CC(=O)Nc1ccc(-c2ccnc3c2CC(C)(C(=O)Nc2ccc(C(C)C)cc2)O3)cc1 (centres undefined)	–	·	–	–	–	·	·
O=C(NCc1ccccc1)c1ccc(Cl)c(NC2=NC3CS(=O)(=O)CC3S2)c1 (centres undefined)	–	–	–	–	–	·	·
Nc1nn(-c2ccccc2)c(N)c1N=Nc1cccc(F)c1	6.0	·	–	18.8	–	23.7	–
CCOc1ccccc1NS(=O)(=O)c1ccc2[nH]c(=O)ccc2c1	–	–	–	–	–	·	·
